Bioassay records deposited in PubChem BioAssay by National Center for Advancing Translational Sciences (NCATS).
KDM5B inhibitor: inhibitors of human KDM5B histone demethylase; KDM5B demethylase, FDH-coupled NADH fluorescence (FDH is formaldehyde dehydrogenase); Potency, µM (highest dose often 57.7 µM), actives largely listed as inhibitors; 2.6% of 220,000 active; AID 1347165; further: potency means the concentration at half of the fitted maximal effect; 0% is about no effect; nearly all actives have a fitted effect of over 70% in size
Target sequence (Q9UGL1 whole entry, looked up): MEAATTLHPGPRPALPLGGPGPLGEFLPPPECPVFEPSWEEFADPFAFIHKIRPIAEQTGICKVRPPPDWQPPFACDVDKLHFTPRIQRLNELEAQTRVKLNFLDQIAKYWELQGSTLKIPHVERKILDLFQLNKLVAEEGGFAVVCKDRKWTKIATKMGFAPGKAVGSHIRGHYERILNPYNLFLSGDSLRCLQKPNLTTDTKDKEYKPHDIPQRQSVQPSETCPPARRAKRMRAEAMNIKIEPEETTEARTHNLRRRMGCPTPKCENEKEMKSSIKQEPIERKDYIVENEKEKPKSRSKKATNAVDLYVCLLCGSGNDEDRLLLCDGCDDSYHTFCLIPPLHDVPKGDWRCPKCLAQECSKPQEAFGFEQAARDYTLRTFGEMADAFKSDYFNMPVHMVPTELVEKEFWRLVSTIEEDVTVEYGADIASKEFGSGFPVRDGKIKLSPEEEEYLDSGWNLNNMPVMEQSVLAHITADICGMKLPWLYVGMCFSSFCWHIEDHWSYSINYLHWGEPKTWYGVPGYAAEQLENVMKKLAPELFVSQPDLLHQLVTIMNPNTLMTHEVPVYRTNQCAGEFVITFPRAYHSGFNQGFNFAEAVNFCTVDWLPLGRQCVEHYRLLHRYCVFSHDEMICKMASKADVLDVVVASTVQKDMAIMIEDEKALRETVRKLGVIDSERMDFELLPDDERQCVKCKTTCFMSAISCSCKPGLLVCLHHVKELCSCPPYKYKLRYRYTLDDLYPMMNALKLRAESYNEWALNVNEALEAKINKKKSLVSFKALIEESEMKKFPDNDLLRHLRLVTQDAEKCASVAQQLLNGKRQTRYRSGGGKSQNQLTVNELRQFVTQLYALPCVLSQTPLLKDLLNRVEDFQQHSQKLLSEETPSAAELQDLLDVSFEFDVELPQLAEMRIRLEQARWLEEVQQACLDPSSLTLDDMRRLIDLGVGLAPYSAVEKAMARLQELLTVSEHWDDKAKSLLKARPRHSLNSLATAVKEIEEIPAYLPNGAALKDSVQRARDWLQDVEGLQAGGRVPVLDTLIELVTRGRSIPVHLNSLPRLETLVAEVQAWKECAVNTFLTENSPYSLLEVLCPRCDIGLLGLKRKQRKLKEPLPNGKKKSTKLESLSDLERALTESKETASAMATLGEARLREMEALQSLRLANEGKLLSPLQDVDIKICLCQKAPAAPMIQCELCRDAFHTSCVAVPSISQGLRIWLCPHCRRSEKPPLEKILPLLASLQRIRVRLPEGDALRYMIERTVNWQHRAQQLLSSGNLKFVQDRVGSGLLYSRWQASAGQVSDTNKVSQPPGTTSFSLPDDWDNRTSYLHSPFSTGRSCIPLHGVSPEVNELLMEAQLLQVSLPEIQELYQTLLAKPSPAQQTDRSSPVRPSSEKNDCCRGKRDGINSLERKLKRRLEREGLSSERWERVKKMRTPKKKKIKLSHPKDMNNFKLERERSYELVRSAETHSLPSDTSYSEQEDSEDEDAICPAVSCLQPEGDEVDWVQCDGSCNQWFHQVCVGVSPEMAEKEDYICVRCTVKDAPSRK
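Measured: NADH fluorescence change, 30 min, RT. System: KDM5BΔAP 200 nM final, H3K4me3 peptide, α-KG, Fe(II), ascorbate, NAD⁺ plus FDH, pH 7.5 HEPES. Compounds: titrated, 10 min pre-incubation with enzyme.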
SNCA expr inh: SNCA gene expression inhibition; AID 1671194; Potency, µM (highest dose often 57.2 µM), inactives show at the highest dose activity change, negative = inhibition, usual class: inhibitors; 0.17% of 140,000 active; HEK-293 SNCA-luciferase knock-in, luminescence, 24 h;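 further: potency means the concentration at half of the fitted maximal effect; plate controls were DMSO cells for no effect and cell-free wells for full effect; nearly all actives have a fitted effect of over 45% in size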
SNCA viab count: reduces viability of HEK-293 SNCA reporter cells | 0.12% of 150,000 active | AID 1671193 | Potency, µM (series often up to 57.1 µM), inactives show top-dose activity change, negative = cytotoxicity, actives largely listed as cytotoxic | HEK-293-SNCA-luc viability, GF-AFC fluorescence, 24 h;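 further: potency means the concentration at half of the fitted maximal effect; 0% = DMSO-treated cells and -100% = medium-only wells without cells; nearly all actives have a fitted effect of over 30% in size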
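HEK-293-SNCA-luc cells (1500/well) plated 24 h, then exposed 24 h to a dilution series; GF-AFC added 30 min at 37C, fluorescence 405/540 nm; normalised to medium-only and DMSO wells, Hill fit.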
IP6K1 inhibitor: IP6K1 kinase inhibition | IP6K1 kinase, ADP-Glo luminescence, 2 h; hits give low values | activity change, % (series mostly up to about 58 µM) | 0.81% of 140,000 active | AID 1645851; in the data active means activity change below about -25%; further: on the % scale 0 is the no-effect control and ±100 the full control effect
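ADP-Glo luminescence measures ADP made by human IP6K1 during a 2 h RT reaction with ATP/IP6 (mix at 1.3 mM/130 uM); top library doses 57.5 and 19.1 uM final.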
Active calls of the source: *; i = inactive; ? = inconclusive; . = no result shown; ! = repeats disagree; [ ] = another dose, or the depositor's remark. Only some compounds are listed: those with a hit (about 2.8% of all), similar ones and a draw of the others. Unless noted, the call rests on the fitted dose curve; in most records, active means well fitted curve in the direction sought with a large enough effect; inconclusive means small, poorly fitted or top-dose-only effect, or another doubt; inactive means no such curve, though single readings can be large; an effect the other way counts as inactive or inconclusive.

SMILES	KDM5B inhibitor	SNCA expr inh	SNCA viab count	IP6K1 inhibitor
CC(O)CCn1ccc2[nH]c(=O)c(C#N)cc2c1=O (stereo unspecified)	i	4%	14%	-17
C=CCNC(=O)N[C@H]1C[C@H]2C(=O)Nc3ccc(/C=C/c4ccc(OC)cc4)cc3C(=O)N2C1	22µM*	42%	4%	11
CN(C)c1ncc2c(n1)C(C)(C(=O)NCc1cccc(F)c1)CCC2 (stereo unspecified)	?	?	-2%[87.6 µM]	-7
CC1=C[C@@H](CN2CCC(C)CC2)[C@H](C(C)C)C[C@H]1Cc1nnc(-c2cccnc2)o1	i	4%[87.6 µM]	-28%[87.6 µM]	-10
O=C(c1ccc2cc[nH]c2c1)N1CCC2(CC1)N=C(c1cccc(Br)c1)NO2	28µM*	?	-10%	9
CN(C)CCNC(=O)C(C)(C)Oc1nn(CC2CCOCC2)c2ccccc12	32µM*	5%[87.6 µM]	8%[87.6 µM]	0
Cc1cc(C[C@@H]2COC[C@@H]2NC(=O)c2cnn3ccccc23)on1	28µM*	0%	-7%	-2
CCc1nc2c(c(-c3ccc(Cl)cc3)n1)CCN(C(=O)c1ccc3c(c1)OCO3)CC2	i	5%	-12%	13
COc1cccc(N2C(=O)NC(=NC3CCCC3)C23CCCN(CCC(C)C)C3)c1 (stereo unspecified)	i	?	?	-6
CC(C)OCCCNc1nc2c(S(=O)(=O)c3ccc(Br)cc3)nnn2c2ccccc12	?	5%	1%	14
COCC(=O)N1CCc2c(sc3ncnc(N4CCN(C)CC4)c23)C1	i	-3%	5%	-1
CCOc1ccccc1CN1CCN(c2ccc(C#N)cn2)CC1CCO (stereo unspecified)	?	0%	0%	-4
N#Cc1cccnc1N1CCC(NC(=O)c2ccc3cccc(F)c3n2)CC1	28µM*	17%	4%	20
Clc1ccccc1-c1nc(NCc2cccs2)c2ccccc2n1	.	-5%	-8%	.
Oc1cccc(-c2cc(C3=CCOCC3)c3cncn3c2)c1	?	-15%[87.6 µM]	3%[87.6 µM]	-6
NC1CCc2nn(CC(=O)NCc3ccc4c(c3)OCO4)c(=O)n2CC1 (stereo unspecified)	10µM*	1%	7%	-13
COc1ccc(-c2nc3cc(C)ccc3cc2CN2CCCC(OC)C2)cc1 (stereo unspecified)	25µM*	9%	-12%	-3
Cc1nnc(-c2cc(-c3ccsc3)ccn2)n1C(C)C	i	16%[87.6 µM]	-8%[87.6 µM]	-4
COc1ccc(-c2ccnc(N[C@H]3CO[C@H]4[C@@H]3OC[C@@H]4NC(=O)CCCC(=O)O)n2)cc1	32µM*	-12%	-1%	-3
Cc1noc(C)c1-c1cc2c(c(-c3cnn(C)c3)c1)C(=O)N(C)C2	40µM*	58%[87.6 µM]	-6%[87.6 µM]	12
Cc1nc(CCn2ccnc2C)n(-c2ccc(S(N)(=O)=O)cc2)n1	?	-6%	7%	8
Cc1cc(C(=O)N2CCCCCC2c2nnc(C)o2)n(C)n1 (stereo unspecified)	i	9%	8%	11
Cc1noc(C)c1S(=O)(=O)N1[C@@H]2CC[C@H]1CC(NC(=O)c1ccc(F)cc1)C2 (stereo partly specified)	i	-7%	4%	5
CCC(O)c1cc2n(n1)CCN(C(=O)c1ccc(-c3ccccc3)n1C)C2 (stereo unspecified)	i	-8%	-7%	6
c1coc(-c2ccnc3ncnn23)c1	28µM*	3%	12%	9
SMILES	KDM5B inhibitor	SNCA expr inh	SNCA viab count	IP6K1 inhibitor
COc1ncccc1C(=O)N1CCc2onc(-c3cccc4ccccc34)c2C1	?	15%	10%	-6
C[C@@]12CC[C@@H]3[C@@](CC[C@H]4[C@@]3(C)CCC[C@@]4(C)C(=O)O)(CC1=O)C2	.	.	-1%	1
CCn1cc2c3c(cccc31)CN(C(=O)c1ccc(OC)c(F)c1)CC2	32µM*	-1%	0%	4
CC(C)(O)/C=C/C1=CC(=O)[C@@](C)(O)C[C@H]1O	.	.	-1%	-7
Cc1nn2c(c1-c1ccccc1Oc1ccccc1)N(Cc1cccc(O)c1)CCC2	?	?	?	9
CC(=O)N1CC(CO)C2(CCN(C(=O)c3cccc(C#N)c3)CC2)C1 (stereo unspecified)	i	-1%	-11%	30
Cc1ccc(-c2ccc3nnc(CNC(=O)c4cccnc4)n3n2)cc1	32µM*	-15%	-15%	-6
Cc1ccc2c(C(=O)NCc3ccc(F)c(Cl)c3)cc(NC(=O)C(C)C)cc2n1	?	2%	0%	6
COCCNC(=O)C[C@@H]1C[C@@H](C(C)C)[C@H](CNS(=O)(=O)c2ccc(OC)cc2)C=C1C	22µM*	5%	-8%	-1
COc1nccnc1NC1CCN(C(=O)COc2ccccc2C)CC1	32µM*	-6%	-1%	1
CCOC(=O)c1cn(C)nc1S(=O)(=O)N1CCCCC1	i	.	.	.
COc1ccc(OCC2(C)COc3ccc(C(=O)NCCN4CCOCC4)cc3N2)cc1 (stereo unspecified)	35µM*	-9%[87.6 µM]	2%[87.6 µM]	-3
COCc1nnc2n1CCC(NC(=O)c1ccc3cc[nH]c3c1)CC2 (stereo unspecified)	28µM*	-3%	-9%	5
CN(C)CCCOCC1(C)COc2ccc(C(=O)Nc3ccc(F)c(Cl)c3)cc2N1 (stereo unspecified)	28µM*	84%[87.6 µM]	-1%[87.6 µM]	-8
O=C(Nc1ccc(Cl)c(C(F)(F)F)c1)c1ccccc1Cl	i	.	.	.
Cc1cc(CNc2ccc(-c3nc(CCCc4ccccc4)no3)cn2)no1	28µM*	57%	-18%	22
c1ccc(-c2cc3c(cn2)NCCN(Cc2ccccn2)C3)cc1	35µM*	28%[87.6 µM]	-16%[87.6 µM]	-15
Cc1cccc(C(=O)Nc2c(-c3ccccc3)nc3cc(C)ccn23)c1	i	28%	?	4
Cc1cn2nc(C(=O)Nc3ccc(C(F)(F)F)cc3)cc2c(N2CCSCC2)n1	28µM*	-9%	-4%	-12
COc1cc(F)cc(-c2ncc3c(n2)OCCN(C)C3=O)c1	35µM*	-64%[87.6 µM]	3%[87.6 µM]	-5
Cc1nc2ncccn2c1C(=O)N1CCC(c2nccn2CC(N)=O)CC1	28µM*	-3%	3%	-2
COCCN(C)C(=O)c1ccc2c(c1)NC(C)(CCCCc1ccccc1)CO2 (stereo unspecified)	i	-26%[87.6 µM]	0%[87.6 µM]	-1
CCc1nc(C)c(C(=O)Nc2nn(C)c3cccc(N4CCOC4=O)c23)o1	i	-18%	-5%	22
CCOC(=O)C1CCN(C(=O)c2cn3ccnc(-c4ccc(OC)cc4)c3n2)CC1	25µM*	2%	5%	22
Cc1noc(-c2ccn3c(CNC(=O)c4ccoc4)nnc3c2)n1	25µM*	3%	-7%	20
CN(C)C(=O)c1ccc2cncn2c1	32µM*	-24%[87.6 µM]	3%[87.6 µM]	-3
Cc1cc(C)c(CNC(=O)c2cc(-c3ccccc3C)cc3ncn(C)c23)c(=O)[nH]1	?	-16%[87.6 µM]	-11%[87.6 µM]	-6
O=C1Cc2c(-c3ccc(N4CCOCC4)cc3)n[nH]c2CN1CCc1ccncc1	22µM*	59%[87.6 µM]	-2%[87.6 µM]	-1
Cn1cc(-c2cnc3[nH]cc(CC(=O)Nc4cccnc4)c3c2)cn1	40µM*	-3%[87.6 µM]	-18%[87.6 µM]	-13
